The entries come from a sample that favours hits as a whole.
Pf Dd2 inh = qHTS Primary assay for Inhibitors of Plasmodium falciparum Dd2 growth in vitro | P. falciparum Dd2 growth, SYBR Green, 72 h | AID 1347417, 2020 | Potency, µM (doses to about 28.9 µM), for inactives: at the highest dose activity, negative = inhibition, hits mostly inhibitors | 120,000 tested, 4.3% active; active = well fitted inhibition curve with a large enough effect;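 also: plate controls were DMSO vehicle for no effect and reference drug for full effect; nearly all actives have a fitted effect of over 65% in size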
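Infected erythrocytes (Dd2, 0.3% parasitemia, 2.5% hematocrit final) are added to compound in RPMI-1640/Albumax II medium, grown 72 h at 37C in low oxygen, then lysed with saponin/Triton-X containing SYBR Green and read by fluorescence.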
* = called active by the depositor; i = inactive; [ ] = remark or other dose. Potency is read from the fitted curve at half-maximal effect.

SMILES | Pf Dd2 inh
Cc1ccc(C)c(NC(=O)N2CCC(N3CCN(Cc4ccc(F)cc4)C(=O)C3=O)CC2)c1 | 7%
Cc1cc(=O)n(Cc2ccccc2)c2c1c(C)nn2-c1ccccc1 | 7%
OC(c1nc(Nc2ccc(N3CCOCC3)cc2)n[nH]1)C1CC1 (configuration not stated) | 2%[44.1 µM]
N#Cc1ccc(CN2C[C@@H](CO)[C@H](NC(=O)c3ccccc3)C2)cc1 | -23%
Cc1cc(C)cc(Oc2nc3ccccn3c(=O)c2/C=C(\C#N)c2nc3ccccc3s2)c1 | 22%
CCc1ccc(C2c3c(-c4ccccc4)n[nH]c3C(=O)N2c2ccc(C(=O)O)cc2)cc1 (configuration not stated) | -10%
CCN(Cc1cccc(OCCO)c1)CC1CCCN(CCc2cccc(OC)c2)C1 (configuration not stated) | 10µM*
Cc1cc(C(=O)N2CCCCC2)c2c(C3CCNC3)noc2n1 (configuration not stated) | 1%
Cc1ccc2c(c1)-c1cc(C)nn1C(c1cc(Br)ccc1O)N2 (configuration not stated) | 13µM*
Cc1c(C(=O)N2CCC(c3nc4ccccc4s3)CC2)oc2ccc(Cl)cc12 | 53%
COCCN(CCOC)S(=O)(=O)c1ccc(C(=O)Nc2sc3c(c2C(=O)OC)CCN(C)C3)cc1 | 11µM*
COCCCNC(=O)c1cc2c(=O)[nH]c(C)cn2n1 | 21%
Cc1ccc(-c2nc(C(=O)N3CCN(Cc4ccc5c(c4)OCO5)CC3)no2)cc1 | 11µM*
O=C1CC(c2ccccc2)N(C(=O)CNC(=O)CN2C(=O)CCC2=O)CCCCCN1 (configuration not stated) | 12%
CC(C)CCN1CCC(N2CCN(S(=O)(=O)c3ccc(F)cc3)CC2)C1=O (configuration not stated) | -16%
O=C(NCc1ccc(F)cc1)c1nc(-c2ccc(Cl)nc2)c2cnccn12 | 7.9µM*
CN(Cc1cccn1C)C(=O)c1ccc(Cl)nc1 | 12%[44.1 µM]
O=C(Nc1cccc(F)c1)c1ccc(N2CC3CC(C2)[C@H]2CCCC(=O)N2C3)nc1 (some centres not stated) | i
O=C(COc1ccccc1)N1CC(Oc2ccc(-c3noc(C4CCOCC4)n3)cc2)C1 | -31%
Cc1ccc(C)c(C(=O)N2CCCC(n3cc(-c4nc(C)no4)nn3)C2)c1 (configuration not stated) | i
Cc1ccccc1Nc1nnc(-c2ccc(C)c(S(=O)(=O)N3CCN(C)CC3)c2)c2ccccc12 | 40%
COc1ccccc1C(=O)CC1(O)C(=O)N(CC(N)=O)c2ccccc21 (configuration not stated) | 20%
CC1CCC2(CC1)NC(=O)N(CC(=O)NC(C)c1ccccc1)C2=O (configuration not stated) | -9%
CCCN1CCC2(CCN(C(=O)c3ccc(C)cc3)CC2)Oc2ccccc21 | -2%
Cn1nc(C2CCN(C(=O)c3ccco3)CC2)c2c1CCOC2 | i[5.79 µM]
SMILES | Pf Dd2 inh
CC(C)c1ccc(N2C(=O)CSC23C(=O)N(Cc2cccc(F)c2)c2ccccc23)cc1 (configuration not stated) | -13%
CN1CCCCC(CC(=O)NCc2ccc(Cl)cc2)C1=O (configuration not stated) | -2%
O=C1CC(c2ccccc2)N(C(=O)CNS(=O)(=O)c2cccs2)CCCCCN1 (configuration not stated) | 14%
CCN1CC2ON=C(C(=O)O)C2C1 (configuration not stated) | 18%[44.1 µM]
CCc1nnc2ccc(NCc3ccc(F)cc3)nn12 | 7.1µM*
Cc1nnc(-c2cc(-c3cccc(F)c3)ccn2)n1C1CCCCC1 | -19%[44.1 µM]
NC(=O)C1(N2CCCCC2)CCN(C(=O)Nc2ccc(Cl)c(Cl)c2)CC1 | -1%
Cc1ccc(-c2cccc(CN3CCN(c4ccc(Cl)nn4)C(=O)C3)c2)c(C)c1 | -21%
COc1cc2c(=O)n(CCC(=O)NCC3CCCO3)c(=O)n(CC(=O)Nc3ccccc3C)c2cc1OC (configuration not stated) | -10%
O=C(Cc1c[nH]c2ncc(-c3ccc(Oc4ccccc4)cc3)cc12)NCc1cccnc1 | 8.9µM*
COc1ccc(-c2noc(-c3cccn3CC(=O)Nc3ccc(F)cc3)n2)cc1F | 3.2µM*
O=C(NC1CC1)c1ccccc1OC1CN(Cc2ccc(F)cc2)C1 | -20%
Cc1cccc(N2C(=O)CSC23C(=O)N(CC(=O)NCc2ccccc2Cl)c2ccccc23)c1 (configuration not stated) | 10µM*
Cc1ccc(CSc2nc3cccnc3n2Cc2ccc(C(=O)NC3CCCCC3)cc2)cc1 | -16%
Fc1ccc(CCC2CCCN(Cc3nccs3)C2)cc1F (configuration not stated) | i
O=C1COCCN1C1CCN([S+](=O)([O-])c2cccs2)CC1 | 13%
O=C(CSc1nc(-c2ccccc2)no1)N1CCN(c2ccccc2)CC1 | 10µM*
Cc1cc(C)cc(C(=O)NCCn2ccn3nc(-c4ccc(F)cc4)cc3c2=O)c1 | i
O=C(O)c1cccc(-c2n[nH]c3c2CC(=O)N(CC2CCOCC2)C3)c1 | 36%[44.1 µM]
COc1ccc(-n2ncc3c(N4CCN(c5cccc(C)c5)C(C)C4)ncnc32)cc1 (configuration not stated) | 5.6µM*
CCn1nccc1C(=O)N1CCC(N2CC3CC(C2)[C@H]2CCCC(=O)N2C3)CC1 (some centres not stated) | -6%
O=C1c2cnc(-c3ccc(F)cc3F)nc2OCCN1Cc1ccc(F)cc1F | -2%[44.1 µM]
Cc1ccccc1C(=O)NC(C(=O)N1CCCCC1)C1CCN(C(=O)CC(C)(C)C)CC1 (configuration not stated) | i
Cc1cccc(-c2noc(-c3ccc(N4CCOCC4)c([N+](=O)[O-])c3)n2)c1 | 0%
CS(=O)(=O)c1ccc(CNC[C@H]2COCc3nc4cc(F)ccc4n32)cc1 | i
SMILES | Pf Dd2 inh
COc1ccc(CCNS(=O)(=O)c2c(C)nc3sc(C)cn3c2=O)cc1OC | -16%
Cc1cccc(C)c1-c1nc(C(=O)NCc2cccnc2)n2ccccc12 | -19%
O=C(N[C@@H]1CCOC[C@H]1OCc1ccccn1)c1cccc(-n2cnnc2)c1 | -18%
Fc1ccc(C2Cn3nnc(-c4nc(-c5ccccc5Br)no4)c3CO2)cc1 (configuration not stated) | 0%
COc1cccc(CN2CCCC(NC(=O)Nc3ccccc3OC)C2)c1 (configuration not stated) | -23%
COC1CCC(C(=O)N2CCCn3nc(C)c(-c4ccccc4-c4ccccc4)c32)CC1 (configuration not stated) | -5%[44.1 µM]
COCCN1C(=O)c2ccccc2C(C(=O)Nc2ccc3c(c2)OCO3)C12CCCC2 (configuration not stated) | 13µM*
O=C1Nc2ccc(-c3ccc4c(c3)OCO4)cc2C(=O)N2CCN(C(=O)C3CCCC3)C[C@@H]12 | i
COc1ccc(C)cc1NC(=O)N1CCCC(Cn2c(C3CC3)nc3cccnc32)C1 (configuration not stated) | -21%
CCN(CC)C(=O)[C@@H]1CCC[C@@H](NC2CCOCC2)CN(C)C(=O)C1 | -1%[44.1 µM]
O=C1NCc2ccccc2CC12CCCN2Cc1cccc(OC(F)(F)F)c1 (configuration not stated) | -18%
Cn1c(NCCO)nc2c1c(=O)n(Cc1cccc(F)c1)c(=O)n2C | -4%
Cc1noc(-c2ccccc2Cl)c1C(=O)NCCCCc1ccccc1 | i
Cc1cccc(NC(=O)CSc2nc3c([nH]c4ccccc43)c(=O)n2-c2ccc(F)cc2)c1C | 4.5µM*
CC(=O)NCC(=O)N1Cc2ccccc2CC2(CCN(CC3CCCCC3)C2)C1 (configuration not stated) | -24%
CCOc1ccc(NC(=O)Cn2c(=O)n(Cc3ccco3)c(=O)c3oc4ccccc4c32)cc1 | -25%
CN(CCNC(=O)C1CCN(c2cn[nH]c(=O)c2)C1)C1CCCCC1 (configuration not stated) | -23%
CCS(=O)(=O)c1ncc(N(Cc2ccco2)Cc2ccccc2F)c(C(=O)Nc2cccc(Cl)c2)n1 | 4µM*
COCCNC(=O)C(NC(=O)CC(C)C)C1CCN(C(=O)c2ccc3c(c2)OCO3)CC1 (configuration not stated) | -3%
COc1ccc(-c2noc([C@@H]3CCCN3C(=O)c3ccc(Cl)cc3)n2)cc1 | -16%

Screens deposited in PubChem by National Center for Advancing Translational Sciences (NCATS).
